# Assay outcomes as filed in PubChem BioAssay.
# Hits are enriched below; roughly 0.97% of the tested compounds scored in any of these assays.
# RecA splice inh = inhibitors of M. tuberculosis RecA intein splicing; P9WHJ3; AID 2221; inhibition, % (concentration not given with the values); 0.75% of 290,000 active; cell-free RecA intein splicing, fluorescence; in the data active = inhibition above about 30%;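 also: 0% = vehicle wells and 100% = reference inhibitor control wells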
# BioA inh = inhibitors of Mycobacterium tuberculosis BioA enzyme | AID 602481 | inhibition, % at 9.99 µM | purified M. tuberculosis BioA enzyme, plate reader | 0.096% of 360,000 active; in the data active = inhibition above about 40%
# UGM FP inh = blocks M. tuberculosis UGM enzyme | P9WIQ1 | inhibition, % at 10 µM | AID 504406 | 0.06% of 320,000 active | purified UGM, fluorescence polarization probe displacement; in the data active = inhibition above about 10%, passing the limit was not always enough
# FadD28 binding = M. tuberculosis FadD28 bisubstrate binding inhibition | inhibition, % at 12.5 µM | AID 588549 | 0.22% of 360,000 active | FadD28 bisubstrate probe binding, fluorescence polarization; in the data active = inhibition above about 8.5%, passing the limit was not always enough
# TcdB inh = TcdB glycohydrolase inhibition; 0.24% of 350,000 active; AID 652162; inhibition, % at 9.99 µM; P18177; TcdB glycohydrolase enzymatic assay, plate reader; in the data active = inhibition above about 10%
# Rv3671c inh = inhibitors of M. tuberculosis serine protease Rv3671c. P9WHR9. inhibition, % at 5.96 µM. 0.048% of 320,000 active;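 also: extracellular domain of Rv3671c used as enzyme; 0% = enzyme with DMSO and 100% = no enzyme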
# Target sequence (P9WHR9 whole entry, looked up, the tested form may be a part): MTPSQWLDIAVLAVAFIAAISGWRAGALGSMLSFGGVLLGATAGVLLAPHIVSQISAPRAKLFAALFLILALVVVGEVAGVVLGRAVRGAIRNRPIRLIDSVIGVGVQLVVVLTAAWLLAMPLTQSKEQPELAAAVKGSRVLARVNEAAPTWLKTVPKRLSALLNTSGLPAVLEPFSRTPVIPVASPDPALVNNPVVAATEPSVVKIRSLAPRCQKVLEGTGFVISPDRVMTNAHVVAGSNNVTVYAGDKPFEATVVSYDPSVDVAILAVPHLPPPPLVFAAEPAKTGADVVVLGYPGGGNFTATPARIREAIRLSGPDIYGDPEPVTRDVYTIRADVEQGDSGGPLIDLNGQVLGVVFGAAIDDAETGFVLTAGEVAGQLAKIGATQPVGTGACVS
# GFP chromo cs = counter-screen GFP chromophore formation inhibition. 83% of 2,100 active. shares compounds with RecA splice inh. cell-free GFP chromophore formation, fluorescence. EC50, µM; call rule not given here
# Rv3671c confirm = Rv3671c protease inhibition, confirmation | shares compounds with Rv3671c inh | inhibition, % at 5.96 µM | 40% of 140 active
# * = called active by the depositor; ? = inconclusive; . = not tested or not shown; + = active, no number. Rule as the data show it, unless noted: active = inhibition above about 38%; inactive = the rest.
SMILES,RecA splice inh,BioA inh,UGM FP inh,FadD28 binding,TcdB inh,Rv3671c inh,Rv3671c confirm,others
COc1ccc(NC(=O)/C(C#N)=C/c2ccc[nH]2)c(OC)c1,0,-1,-2,-2,0,1,.,
COc1ccc(CNC(=O)c2cccs2)cc1,6,3,-1,-3,.,4,.,
CC(=O)N1[C@@H](CO)[C@@H]2c3ccccc3N(S(=O)(=O)c3cccc(C)c3)C[C@@H]21,.,-2,.,.,0,.,.,
COc1ccc(S(=O)(=O)N2CCC3(CC2)OCCN3S(=O)(=O)c2cccs2)cc1,6,-2,-1,-4,-2,9,.,
Nc1ccc(N2CCOCC2)c2nonc12,95*,1,0,-4,-5,-104,.,GFP chromo cs=23*
CCCCNC(=O)c1sc(=S)n2c1[nH]c(=O)c1ccc(C(=O)NCCc3ccc(OC)c(OC)c3)cc12,4,0,4,0,.,-6,.,
CC1=NN(c2ccccc2)C(=O)/C1=C/c1c(O)n(-c2ccc(F)c(Cl)c2)[nH]c1=O,50*,.,-2,.,.,48*,15,GFP chromo cs=32*
O=C(NC1CCN(C(=O)c2cccc([N+](=O)[O-])c2)CC1)c1ccccc1,0,.,2,0,0,144*,-4,
CCn1c(CSc2nnc(-c3cccnc3)n2-c2ccccc2C)nc2cc(C(=O)O)ccc21,.,.,1,.,.,49*,64*,
O=S(=O)(N[C@H]1C[C@@H](NS(=O)(=O)OCC(Cl)(Cl)Cl)C2CCCCC21)OCC(Cl)(Cl)Cl (stereo partly specified),32*,0,0,-6,0,-8,.,GFP chromo cs=>38
COc1cnc(NS(=O)(=O)c2ccc(N)cc2)nc1,-1,0,-3,-2,2,85*,-6,
CC1(C)Cc2ccccc2C(Nn2cnnc2)=N1,1,-1,5,0,2,2,.,
O=C(N/N=C/c1cc(Br)ccc1O)c1ccncc1,2,-2,-4,-8,-14,41*,9,
C[C@@H]1CCCCO[C@H](CN(C)C(=O)Cc2ccccc2)[C@@H](C)CN([C@H](C)CO)C(=O)c2cc(NS(=O)(=O)c3ccc(Cl)cc3)ccc2O1,.,0,.,.,-8,.,.,
Cn1c(=O)cc2c3c(c(N4CCCCC4)ccc31)C(=O)c1ccccc1-2,-48,-4,2,32*,0,52*,36,
CC(=O)c1ccc(S(=O)(=O)Nc2cccc(-c3ccc4nncn4n3)c2)cc1,-1,0,-1,-4,.,56*,11,
CCCCn1c(NC(=O)c2ccco2)c(C(=O)OCC)c2nc3ccccc3nc21,-65,1,0,-6,.,-207,.,
COc1cccc(NC(=O)N[C@H]2C=C[C@@H](CC(=O)Nc3ccccc3)O[C@H]2CO)c1,.,-1,.,.,0,.,.,
C[C@@H]1CN([C@H](C)CO)C(=O)c2cc(NC(=O)CCCN(C)C)ccc2O[C@@H](C)CCCCO[C@H]1CN(C)S(=O)(=O)c1ccccc1,.,1,.,.,-4,.,.,
COc1ccc(N2C(=O)c3[nH]nc(-c4ccccc4)c3C2c2ccc(F)cc2)cc1 (stereo unspecified),.,.,.,.,2,.,.,
Cc1ccc(S(=O)(=O)N(C)C[C@@H]2Oc3ncc(-c4ccncc4)cc3C(=O)N([C@H](C)CO)C[C@@H]2C)cc1,.,-4,.,.,1,.,.,
Cc1noc(C)c1NC(=O)N(C)C[C@@H]1Oc2ccc(NC(=O)c3ccncc3)cc2C(=O)N([C@H](C)CO)C[C@@H]1C,.,0,.,.,-1,.,.,
CC(=O)C1=CCC(c2ccc(Br)cc2)N(S(=O)(=O)c2ccc(C)cc2)C1 (stereo unspecified),.,0,.,-5,3,.,.,
COc1cccc(NC(=O)C[C@@H]2CC[C@@H]3[C@H](COc4ccc(NC(C)=O)cc4C(=O)N3C)O2)c1,.,2,.,.,-1,.,.,
CCOC(=O)c1c(C)[nH]c2cc(Br)c(O)cc12,-2,-3,1,2,.,0,.,
SMILES,RecA splice inh,BioA inh,UGM FP inh,FadD28 binding,TcdB inh,Rv3671c inh,Rv3671c confirm,others
O=C(CSc1ncnc2c1nnn2-c1ccc(F)cc1)NCC1CCCO1 (stereo unspecified),38*,-1,-3,-3,.,1,.,GFP chromo cs=8.9*
Nc1cc(C(=O)O)c(N)c2c1C(=O)c1ccccc1C2=O,15,.,3,8.3*,.,61*,52*,
CC1=C(C(N)=O)C(c2cccs2)n2nc(-c3cccc(C)c3)nc2N1 (stereo unspecified),-1,1,-1,-1,.,43*,52*,
Cc1ccc2nc(-c3cccs3)oc(=O)c2c1,32*,0,-1,-2,.,52*,63*,GFP chromo cs=>38
O=C1c2ccccc2-c2onc3ccc(NCc4ccco4)c1c23,17,-7,12*,12*,.,106*,81*,
CCN(CC)C(=O)C1c2ccccc2Oc2ccccc21,-3,-10,47*,-1,0,74*,8,
Cc1[nH][nH]c(=O)c1C(c1ccc(Br)cc1)c1c(C)[nH][nH]c1=O,98*,-1,2,0,0,-6,.,GFP chromo cs=0.81*
COc1ccccc1CNC(=O)C[C@H]1CC[C@@H](NC(C)=O)[C@@H](CO)O1,.,0,.,.,1,.,.,
Cc1cc(C(=O)Nc2cccc3c2O[C@@H](CN(C)Cc2ccc(-c4ccccc4)cc2)[C@H](C)CN([C@H](C)CO)C3=O)n(C)n1,.,4,.,.,0,.,.,
CCN1C(=O)C(CC(=O)Nc2ccc(F)cc2)N(CCc2ccc(OC)cc2)C1=S (stereo unspecified),9,.,0,-3,2,51*,-12,
CCCCCCCCOC(=O)c1c(CSC(=N)N)n(C)c2cc(Br)c(OC(C)=O)cc12,90*,-1,-2,-13,3,13,.,GFP chromo cs=2.4*
Cc1ccc2nc(-c3ccccc3C)oc(=O)c2c1,3,2,0,-1,-1,62*,75*,
CCCCCCn1c(N)c(C(=O)NCCN2CCOCC2)c2nc3ccccc3nc21,-385,0,1,-5,.,3,.,
CCOC(=O)C1CCCN(C(=O)C2c3ccccc3Oc3ccccc32)C1 (stereo unspecified),0,.,23*,10*,.,60*,10,
COc1cc(C(c2c(C)[nH][nH]c2=O)c2c(C)[nH][nH]c2=O)ccc1OCc1ccc([N+](=O)[O-])cc1,95*,2,-1,-2,.,1,.,GFP chromo cs=0.35*
CO[C@H]1CN(C)C(=O)c2cc(NC(=O)c3cnccn3)ccc2OC[C@H](C)N(CC2CC2)C[C@H]1C,.,.,.,.,-1,.,.,
CC(=O)Oc1ccc2c(c1)Oc1cc(OC(C)=O)ccc1C21OC(=O)c2ccccc21,.,.,?,41*,.,122*,123*,
Cc1[nH]n(-c2ccccc2)c(=O)c1C(c1ccc(C(=O)O)cc1)c1c(C)[nH]n(-c2ccccc2)c1=O,96*,.,-2,0,-10,-183,.,GFP chromo cs=1.2*
CCCCNc1c2c3c(cccc3n(C)c1=O)C(=O)c1ccccc1-2,-83,-40,28*,5,.,43*,57*,
CS(=O)(=O)Nc1ccc2c(c1)[C@H]1C[C@@H](CC(=O)NCC(F)(F)F)O[C@@H](CO)[C@H]1O2,.,-1,.,.,-4,.,.,
